Compounds with a hit are over-represented: about 7.1% of the library has one in this group of screens.
Marburg entry: blocks Marburg virus binding or cell entry. Potency, µM (highest dose often 49.2 µM), for the others: at the top dose activity change, negative = inhibition, most hits filed as inhibitors. AID 720532. Marburg virus pseudotype entry/binding inhibition, cell-based. 6.5% of 18,000 active
Lassa entry: inhibitors of Lassa virus binding or entry into cells | Lassa virus pseudotyped entry inhibition, cell-based qHTS | Potency, µM (titrated, usually from 49.2 µM), for the others: top-dose activity change, negative = inhibition, hits mostly inhibitors | 4.1% of 18,000 active | AID 720533
The depositor's hits bear a star; ? = inconclusive; nt = no result given; ! = repeats disagree; [ ] = remark or other dose. Calls come from the whole dose curve; tested in HEK293 cells. % is set by controls: 0 for no effect and ±100 for the full control effect; potency is the fitted concentration of half-maximal effect.

SMILES	Marburg entry	Lassa entry
CSCC[C@H](NC(=O)[C@H](CC(C)C)NC(=O)CNC(=O)[C@H](Cc1ccccc1)NC(=O)[C@H](Cc1ccccc1)NC(=O)[C@H](CCC(N)=O)NC(=O)[C@H](CCC(N)=O)NC(=O)[C@@H]1CCCN1C(=O)[C@H](CCCCN)NC(=O)[C@@H]1CCCN1C(=O)[C@@H](N)CCCN=C(N)N)C(N)=O	1%	0%
O=C(NCc1ccccc1)c1ccc(NC(=O)C2CC2)cc1	26%	-16%
CCC1OC(=O)C[C@@H](O)[C@H](C)[C@@H](O[C@@H]2O[C@H](C)C[C@H](N(C)C)[C@H]2O)[C@@H](CC=O)C[C@@H](C)C(=O)/C=C/[C@]2(C)OC2C1C (some centres undefined)	8.9µM*	25µM*
CCCCCCCC/C=C\CCCCCCCC(=O)NC(C)C(=O)O (centres undefined)	2%	6%
O=C1O[C@H]2[C@H](O)[C@@H]1OC(O)[C@H]2O (some centres undefined)	18%	0%
O=C(/C=C/c1ccc(O)cc1)c1cccs1	31%	3%
O=C(c1ccc(C(F)(F)F)cc1)N1CCC(=O)N([C@H](COCc2ccc(Cl)cc2)Cc2ccccc2)CC1	?	28µM*
OC/C=C/c1ccccc1	8%	-13%
COc1ccccc1/C=C\C(=O)O	7%	4%
COC(=O)/C=C\c1cc(O)ccc1O	10µM*	25µM*
CN(C)CCOc1ccc(-c2nc(-c3ccc4c(c3)CCC4=NO)c(-c3ccncc3)[nH]2)cc1	?	-95%
COC(=O)[C@H](Cc1ccccc1)NC(=O)[C@@H](N)CC(=O)O	22%	3%
COC(=O)c1ccc(CN2CCC3(CCC(CNC(=O)c4ccccc4)O3)CC2)cc1 (centres undefined)	7%	-9%
COc1ccc(CN2CCC3(CCC(CNC(=O)C4CCCO4)O3)CC2)c(C)c1C (centres undefined)	1.3µM*	-10%
COc1ccc(-c2cc(=O)c3c(O)cc(O)cc3o2)cc1O	29%	36%
OCCOCCN1CCN(C2=Nc3ccccc3Sc3ccccc32)CC1	-10%	-24%
CCN(CC)CCOC(=O)[C@@H](c1ccccc1)C1CCCCC1	?	-19%[17.8 µM]
O=S1(=O)CCSCCN1Cc1cc(F)ccc1Br	23%	55%
CCCCCCCCCCCCCCCC(=O)OCC(NC(=O)C(Cl)Cl)C(O)c1ccc([N+](=O)[O-])cc1 (centres undefined)	5%	9%
Cn1cc(C2=C(c3cn(C4CCN(Cc5ccccn5)CC4)c4ccccc34)C(=O)NC2=O)c2ccccc21	7.1µM*	?
Cc1ccc(NC2=CC(=O)c3sc(C)nc3C2=O)cc1	4µM*	3.5µM*
CSC[C@H]1CN(C2CCCCC2)C(=O)[C@H]1CC(=O)Nc1ccccc1	15%	13%
O=C1/C(=C\c2ccccc2)C[C@@]2(O)[C@H]3Cc4ccc(O)c5c4[C@@]2(CCN3CC2CC2)[C@H]1O5	?	4µM*
COC(=O)C1=C[C@H]([C@@H](C)[C@H](OC)c2ccccc2Br)[C@H]2c3ccccc3O[C@@H]12	?	1.7µM*
Cn1cnc([N+](=O)[O-])c1Sc1ncnc2nc[nH]c12	10µM*!	?
SMILES	Marburg entry	Lassa entry
Cc1c(-c2ccc(O)cc2)nn(-c2ccc(O)cc2)c1-c1ccc(OCCN2CCCCC2)cc1	4µM*	32µM*
C[C@H](NC(=O)[C@@H](N)Cc1ccc(O)cc1)C(=O)NCC(=O)N[C@H]1CSSC[C@@H](C(=O)O)NC(=O)[C@H](CO)NC(=O)[C@H]([C@@H](C)O)NC(=O)[C@H](Cc2ccccc2)NC(=O)[C@H]([C@@H](C)O)NC(=O)[C@H](CCCCN)NC(=O)[C@@H](Cc2c[nH]c3ccccc23)NC(=O)[C@H](Cc2ccccc2)NC(=O)[C@H](Cc2ccccc2)NC(=O)[C@H](CC(N)=O)NC(=O)[C@H](CCCCN)NC1=O	-14%	4%
COC(=O)C[C@@](O)(CCC(C)(C)O)C(=O)O[C@@H]1C(OC)=C[C@]23CCCN2CCc2cc4c(cc2[C@@H]13)OCO4	0.1µM*	0.11µM*
CC(=O)Nc1ccc(C(=O)N2CCCC(c3nc(SCc4ccccn4)ncc3C)C2)cc1 (centres undefined)	-7%	0%
CCN(CC)CCNC(=O)c1ccc(NS(C)(=O)=O)cc1	1%	0%
Cc1ccccc1-c1nc(NCCN2CCOCC2)c2ccccc2n1	-16%	-3%
CC(CCC(=O)OC[C@H]1O[C@H](C#Cc2ccccc2)C=C[C@H]1Oc1ccc(C)cc1)=NOC[C@@H](O)COCc1ccco1	-10%[8.59 µM]	-20%[8.59 µM]
O=C(Oc1ccccc1C(=O)O)c1ccccc1O	2%	-5%
COC1=CC(=O)CC(C)C12Oc1c(Cl)c(OC)cc(OC)c1C2=O (centres undefined)	-18%	-11%
CC(C)(C)OC(=O)N1CCCC(C(=O)Nc2cccc(C(=O)NCCCc3ccccc3)c2)C1 (centres undefined)	?	-15%
Oc1ccc2[nH]cc(CCCCN3CC=C(c4ccccc4)CC3)c2c1	20µM*	-16%
O=c1[nH]cnc2[nH]cc(CN3CCCCC3)c12	5%	-14%
O=C(NCC1CCC2(CCN(Cc3cnn(-c4ccc(F)cc4)c3)CC2)O1)c1ccccc1 (centres undefined)	0%	-13%
CCCCC/C=C\C/C=C\C/C=C\C/C=C\CCCC(=O)NCc1ccc(O)c(OC)c1	?	7.9µM*
Cc1ccc(S(=O)(=O)NC(=O)NC2CCCC2)cc1	4%	-15%
NCCC[C@@H](CC(=O)N[C@@H]1CCCC[C@H]1C(=O)N[C@H](CC(=O)N[C@@H](CCC(=O)O)CC(=O)O)Cc1c[nH]c2ccccc12)NC(=O)C[C@H](CO)NC(=O)[C@@H]1CCCC[C@H]1N	-3%	-11%

Source: PubChem BioAssay
